SARS 3CLpro inh = SARS-CoV 3CLpro protease inhibitors, primary screen, biochemical, quenched FRET; recombinant SARS-CoV 3CLpro, quenched FRET peptide cleavage; AID 1706, 2009; 290,000 compounds, 0.14% hits; inhibition, % at 6 µM; in the data active means inhibition above about 12%
VHR inh abs = VHR1 phosphatase inhibitors, primary screen, biochemical, absorbance, uHTS; AID 1654, 2009; 290,000 compounds, 0.52% hits; Dual specificity protein phosphatase 3 (Homo sapiens), P51452; recombinant VHR phosphatase, pNPP absorbance; inhibition, % at 13.3 µM; in the data active means inhibition above about 50%
Target sequence (P51452 whole entry, looked up): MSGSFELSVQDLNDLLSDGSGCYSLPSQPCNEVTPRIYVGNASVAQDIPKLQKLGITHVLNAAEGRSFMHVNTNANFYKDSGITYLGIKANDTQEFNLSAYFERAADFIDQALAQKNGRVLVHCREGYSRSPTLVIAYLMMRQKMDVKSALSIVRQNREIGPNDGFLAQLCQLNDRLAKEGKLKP
MazEF act = activators of E. coli MazEF toxin-antitoxin RNase, primary screen, biochemical, fluorescence, uHTS; Endoribonuclease toxin MazF (Escherichia coli (strain K12)), P0AE70; FAM/BHQ RNA-DNA oligo cleavage fluorescence, 5 h; activation, % at 20 µM; 350,000 compounds, 0.32% hits; in the data active means activation above about 50%
Target sequence (P0AE70 whole entry, looked up): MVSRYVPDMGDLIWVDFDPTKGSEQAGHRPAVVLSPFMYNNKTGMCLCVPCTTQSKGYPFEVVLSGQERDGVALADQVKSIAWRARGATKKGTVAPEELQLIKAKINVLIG
CCHF vOTU inh-1 = CCHFV vOTU protease inhibitors, primary screen, biochemical, Pep-AMC substrate, fluorescence; Crimean-Congo hemorrhagic fever virus L polyprotein viral ovarian tumor (vOTU) protease …; inhibition, % at 11.5 µM; 370,000 compounds, 0.55% hits; AID 651958, 2012; further: 0% = vehicle wells with enzyme and 100% = no enzyme wells
BJeLR viability = MLPCN primary cell-based screen for lethality selective to Ras in HRASV12 cells | BJeLR (HRASV12) viability, CellTiter-Glo ATP luminescence, 48 h | inhibition, % (no concentration beside the values) | 300,000 compounds, 0.17% hits; in the data active means inhibition above about 50%
CCHF vOTU inh-2 = CCHFV vOTU protease inhibitors, confirmation, biochemical, Pep-AMC substrate, fluorescence | shares compounds with CCHF vOTU inh-1 | Recombinant CCHFV vOTU | inhibition, % at 11.5 µM | 1,900 compounds, 17% hits
* = called active by the depositor; i = inactive; . = not tested or not shown. In the library only some 1.4% were active in any assay of this set; here they are far more common. Unless noted, no stated cut-off is given here; in the data, active means inhibition above about 30%; inactive means the rest.

SMILES	SARS 3CLpro inh	VHR inh abs	MazEF act	CCHF vOTU inh-1	BJeLR viability	CCHF vOTU inh-2
Cc1ccc(S(=O)(=O)N2[C@@H](c3ccc(Br)cc3)C(C(=O)O)=CC[C@H]2c2ccc(C(C)C)cc2)cc1	.	.	-12	5	.	.
Cc1cccc(C(=O)Nc2c(-c3ccc(C(F)(F)F)cc3)nc3ncccn23)c1	.	.	.	15	.	.
Nc1ncnc2oc(-c3ccco3)c(-c3ccco3)c12	-2	-9	15	34*	-8	-55
CSc1ccc(/C=N\Nc2nncn2N)cc1	0	-24	3	101*	-6	-7
CS(=O)(=O)N1CCC[C@]2(CC[C@@H](CCC#N)O2)C1	.	.	.	0	.	.
COc1cc(C2NC(=O)NC(C)=C2C(C)=O)cc(OC)c1OC (stereo not drawn)	4	-18	-6	-17	3	.
CCOc1cccc(CNc2ccc(O)cc2)c1OCc1ccc(Cl)cc1Cl	3	4	9	49*	-2	7
Cc1ccc(S(=O)(=O)n2cnc3cc([N+](=O)[O-])ccc32)cc1C	3	39	12	6	0	.
CC(C)C(=O)N1CCN(c2ccc(NC(=S)NC(=O)c3cc4ccccc4o3)cc2)CC1	1	-3	-8	-5	-3	.
CC1(C(=O)NCc2ccc(C(F)(F)F)cc2)CCN1Cc1c(F)cccc1F (stereo not drawn)	.	.	.	31*	.	4
COc1ccc(C2=CC(=O)C[C@H](c3ccc(OC)cc3)C2)cc1	.	.	-8	15	.	.
CN(C)CCN(CC1CCCN(Cc2ccccc2F)C1)C(=O)c1ccc(Cl)cc1 (stereo not drawn)	-3	11	11	9	-2	.
O=C(c1ccco1)N(CCC(c1ccccc1)c1ccco1)Cc1ccc(F)cc1 (stereo not drawn)	7	20	-2	.	4	.
Cc1ccc(-c2cc(-c3nnc4sc(COc5ccccc5)nn34)[nH]n2)cc1	.	.	.	6	.	.
CCc1nn(CC(=O)NCCCN(CC)Cc2ccccc2)c(=O)c2cc3sccc3n12	-3	25	2	35*	20	-10
O=C(NC1CCCC1)c1ccc(COc2ccccc2)o1	.	.	.	5	.	.
CC(CN1CCOCC1)OC(=O)c1ccccc1Br (stereo not drawn)	3	-1	4	32*	-7	-28
Cc1noc(C)c1C(=O)OCC(=O)Nc1ccc(N2CCOCC2)cc1	.	.	3	32*	.	-12
O=c1ccc2[n+]([O-])c3ccc(O)cc3oc-2c1	1	45	-153	50*	14	27
CCCCNC(=O)C1CCCN1C(=O)Nc1cc(C)cc(C)c1 (stereo not drawn)	.	.	.	0	.	.
CCOC(=O)[C@@]12CCCC=C1N(CCc1ccc(Cl)cc1)C(=O)[C@H]2CC(=O)N1CCCC1	.	.	.	-1	.	.
COc1cccc2c1C(=O)c1c(O)c3c(c(O)c1C2=O)C[C@@](O)(C(=O)CO)C[C@@H]3O[C@H]1C[C@H](N)[C@H](O)[C@H](C)O1	-10	5	i	41*	75*	30*
CCOC(=O)[C@]12CCCC=C1N(CCCOC)C(=O)[C@@H]2CC(=O)NCC1CCCCC1	.	.	.	9	.	.
CCN1/C(=C\C=C(C(C)=O)C(C)=O)Sc2ccccc21	2	23	-297	37*	-10	25
CCN1CCN(C2=C(NS(=O)(=O)c3ccccc3)C(=O)c3ccccc3C2=O)CC1	3	21	2	46*	-13	15
SMILES	SARS 3CLpro inh	VHR inh abs	MazEF act	CCHF vOTU inh-1	BJeLR viability	CCHF vOTU inh-2
COc1cc(C(NC(C)=O)NC(C)=O)ccc1OCc1ccccc1	-2	30	-3	-8	1	.
CCOC(=O)Cc1nc(N2CCN(Cc3cccc4c3OCO4)CC2)c2c(C)c(C(=O)OCC)sc2n1	.	.	.	3	.	.
CCOC(=O)/C=C1\CN(Cc2cc(OC)c(OC)c(OC)c2)S(=O)(=O)c2ccc(C(F)(F)F)cc21	1	-7	-21	33*	5	3
CC1=NN(c2ccc(Cl)c(C(=O)O)c2)C(=O)C1	1	13	-2	16	5	.
CCOC(=O)C(=CNc1cc(C)nn1-c1ccc(C)cc1)C(=O)OCC	0	2	1	30*	3	-11
CCOc1cc(N2CCOCC2)c(OCC)cc1NC(C)C(=O)N1CCN(CC)CC1 (stereo not drawn)	5	17	0	31*	5	2
CC(=O)N(c1ccc(Cl)cc1)c1cn(C(C)=O)c2ccccc12	1	6	4	-4	4	.
COc1cc(/C=C2/C(=O)N(c3cccc(Br)c3)N=C2C)cc(OC)c1O	5	63	-242	92*	-9	-26
COc1ccc(CCNC(=O)Cn2nc(-c3ccccc3)ccc2=O)cc1	.	.	.	-6	.	.
O=C1c2ccccc2C(=O)C12OC2c1cccc2ccccc12 (stereo not drawn)	-1	18	2	87*	-3	48*
CCOC(=O)C1(C)C=C(Nc2ccc(O)cc2)C(=O)N1c1ccc(O)cc1 (stereo not drawn)	3	4	1	91*	4	-15
CCc1ccc([C@@H]2CC=C(C(=O)O)[C@H](c3ccc(C(C)(C)C)cc3)N2S(=O)(=O)c2ccc(C)cc2)cc1	.	.	-13	46*	.	0
Cc1ccc(-n2c(-c3cnccn3)n[nH]c2=S)cc1	4	18	-3	30*	6	-10
CCOC(=O)C1(Cc2cccc(OC)c2)CCN(Cc2cccc(O)c2)CC1	0	30	2	31*	7	-23
C#CCNC(=O)C[C@H]1C[C@@]2(C(=O)OC)C(=C[C@H](C(C)(C)C)O[C@@H]2C)N(Cc2ccc(Cl)cc2Cl)C1=O	.	.	.	22	.	.
CN(CCO)c1cccc2c1S(=O)(=O)N(Cc1cn(Cc3cccc(C(F)(F)F)c3)nn1)Cc1ccccc1O2	.	.	.	6	.	.
Cc1noc(NS(=O)(=O)c2ccc(NS(=O)(=O)c3ccc(C(C)(C)C)cc3)cc2)c1C	.	.	-8	30*	.	-15
Cc1nn(C)cc1C1C(C#N)=C(N)N(c2ccc(F)c([N+](=O)[O-])c2)C2=C1C(=O)CCC2 (stereo not drawn)	1	-2	14	30*	-3	-4
O=c1[nH]c2cc(Br)c(Br)nc2[nH]1	.	.	.	-6	.	.
CC(=C\c1ccccc1)/C=C1/SC(=S)N(C(C(=O)O)C(C)C)C1=O (stereo not drawn)	-1	4	2	32*	-3	12
COc1ccc(OC)c(NC(=O)C2CC(=O)N(c3ccccc3)C2)c1 (stereo not drawn)	-4	-2	-4	4	5	.
O=C(NCc1ccccc1Cl)C1CCCN(c2ncccn2)C1 (stereo not drawn)	.	.	.	-8	.	.
Cn1ccc2c(N(Cc3ccccc3)Cc3ccccc3)cc3c(c21)C1CCC3O1 (stereo not drawn)	.	.	.	44*	.	-21

Compound activity from PubChem BioAssay.
